Over roughly 25,000 sequences, “ln(normalized median fluorescence intensity)” has its median near 9.7; the highest 2% begin near 11. The entries come from a sample that favours the highest values as a whole.
These sequences were tested on PfAP2-HC AP2 domain (GST-tagged) (assay: gcPBM binding intensity (ln(normalized median fluorescence intensity)); higher = stronger DNA binding).
In short: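 Plasmodium falciparum DNA-binding domains carrying a GST tag were expressed in E. coli and applied for 1 h, at about 25 μg on average, to an Agilent 4 × 180k array. The array held primer-extended double-stranded 36-bp intergenic genomic probes together with negative controls, and binding took place in 1× PBS with 1% milk, 0.2 mg/ml BSA, 0.5% salmon testes DNA and 0.03% Triton X-100. An Alexa488 anti-GST antibody detected bound protein, and the array was scanned at 488 nm. Binding intensity is taken as the highest Masliner-normalised natural-log median intensity across replicate spots of either probe orientation.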

Sequence	gcPBM binding intensity (ln)
ATGAAAAAATTTATATGTACTTAAAATATAATCATA [XGTACX_site1228]	9.33
TATATATAGAAACACACACACATATATATATATATT [CACACA_site4115]	10.5
AATGATCATATATACACACACACAAAAAAAAAAAAA [CACACA_site4009]	11.2
AAAAAAAACGGACACACACACATAAATATATATAAA [CACACA_site4260]	11.3
CTCCATATGAAACACACACACAAATGAAAAAAATAT [CACACA_site3018]	11
ATAATCCACAAGCACACACACACACCCATATATATA [CACACA_site1268]	10.6
TAAAATATAAGACACACACACATATATTTATATATC [CACACA_site6248]	10.5
AAAACTTTTAGTTATACACACAACATAGAAAATATT [CACACA_site6287]	9.84
ATATATGGGTAGTATACACACTGTATATTTAGGAAT [CACACA_site7357]	9.91
CACCCACCCAGACACACACACACACCCCCACCCATA [CACACA_site367]	11.6
ATTATTATACACAAATGTACATGTGAATTTTTTTTC [XGTACX_site6982]	9.63
TATTCTAATATATGCATACACACAAATGTGAATATA [CACACA_site2143]	9.66
AAAAAAGAATAGCACACACACATATATAAATATAAA [CACACA_site4518]	10.5
AAAAATTTCATATTCACACACAAAAAAAAAAAATAT [CACACA_site1592]	9.96
TAAATTTATAGACACACACACATATAAATAAATATA [CACACA_site6530]	10.8
CATATATAAAAAAACACACACATATTTATATTTATA [CACACA_site6682]	10.3
ATATTATATAAATACACACACACATGCATGCACATA [CACACA_site4236]	11.2
ATAAATGACAGACACACACACAAAAAAAAAAAACAA [CACACA_site2626]	11.5
CACCCATAAATATACACACGCACAACACAAAATAAA [CACACA_site2903]	10.7
TTTAAAAAAAAAAAAAAAAATTAAATGAATTATTAA [CACACA_negctrl_site1121]	8.95
ATATATATGTATATAACATGCAACATTTAATAATAA [TGCATGCA_site1018]	9.85
TAAACATACATATACACACACACACCCACACCCACA [CACACA_site492]	11.6

Sequence	gcPBM binding intensity (ln)
TAGAAAAAATAAAATAGTACACATCCAAAAAAAAAA [XGTACX_site7829]	9.71
AAATGGGTTTATTTAACACACAAAAGAAAAAATATA [CACACA_site1938]	9.77
TATAGATACATATACACACACACACCGACATATATA [CACACA_site9138]	10.8
GAAAAACAAATATATTAACACACAAACATATAAACA [CACACA_site9315]	10.2
AAAAATATAAATGACACACACTTAAAAACAAAGAAA [CACACA_site4540]	10.2
CACACCCACCAACACACACACAAAAAAAAAAAGAAA [CACACA_site500]	10.4
AAATTTGGCAAACACACACACACACCCACACCCACA [CACACA_site8095]	11.4
TTATAAAATGGGCAAACACACACAAAAAAAAGATAT [CACACA_site8476]	10.9
TTCATTTTCATATATTGTACAAAATTTTATAAGGTT [XGTACX_site4522]	9.58
TTTTTATTTGGTTGTGTACACATATATATATATATA [CACACA_site5844]	9.84
TATATTATTTATAGTAGTACATAAAATATAAATATT [XGTACX_site4417]	9.48
TACACAAGAAAATTCACACACACACCGATATATATA [CACACA_site6008]	10.7
ACAAAAAAAATAAGCACACATATATATATATATATA [CACACA_site816]	9.91
AACTTTGAGACATAGTGTACTTACACAATCTTAATA [XGTACX_site3712]	9.63
CACACGCACGAACACACACACACACGCGCACATATA [CACACA_site6304]	11
GTATTATATTTTAATACACACCCAAATATTAAAAAG [CACACA_site8968]	9.77
TATTGTTGTTCATGTACACACTATAATAAAAGCAAT [CACACA_site6148]	9.62
TAAAGGCAAACAAACACACACACATATATACATATA [CACACA_site2123]	11.1
CACAAAAATAAACACACACACATATATATATATATA [CACACA_site4704]	10.4
CATACACAGAAACACACACACATATATATATATATA [CACACA_site4519]	10.2
GCCAAAAGGATATGCACACACACACCCATATATATA [CACACA_site2198]	10.6
AAAAAAAAAAAACACACACACACACTAATATATAAA [CACACA_site8302]	10.9

Sequence	gcPBM binding intensity (ln)
AATAAATAAAAATTATGTACATATATAAAAAATACA [XGTACX_site8581]	9.82
TTCAATTTTTTATGAACACACAAAAAAAAAAAAAAA [CACACA_site2533]	9.23
TGTACAAATATGTACACACACACATATTTATTTATA [CACACA_site6419]	10.2
TATAAATAAATTTATACACACACACCCATATATATA [CACACA_site8183]	10.3
AAAGCACGCAAGAATACACACAAATATTATAAAAAA [CACACA_site6206]	10.1
ATTCTATATGTTACATAAACCTATATTTTTTTTTTT [CACACA_negctrl_site860]	9.58
ATATATATTTTATTATGTACATATAAATATTACACA [XGTACX_site4062]	9.57
AGTAAAAGAAAGCACACACACATGTATATATGTATG [CACACA_site3858]	11
CCAATTCAAATATGCACACAAATTTGAAAACGATTA [CACACA_site3607]	9.71
ATAAATACTAGGCACACACACATATAGATTTATATA [CACACA_site7064]	10.8
AATACATACAGACACACACACACATATAAATAAATA [CACACA_site7642]	11.6
AAAAAAAAAAAATATACACACACACCGACACATAAA [CACACA_site9270]	10.9
TACACAAGAAAATTCACACACACACCCATATATATA [CACACA_site3879]	10.7
AAAATCTATATTAACACACACACAAAAAAAAAAAAA [CACACA_site6738]	10.6
GAAAAATTAAAACCTACACACACATTTAAAAAAAAA [CACACA_site9005]	11
ATATATATATATATGTGTACATATATATATCATATG [XGTACX_site3126]	9.68
AAGTATTACAACCACACACACACCTATATATTATAT [CACACA_site4158]	10.6
ATATAGTAAAATTATACACACATGAATTTTCCCATA [CACACA_site3113]	9.81
AAAAAATATATTAAGGCACACACATACATATATATA [CACACA_site9239]	10.2
CAGATAGACTTATATGCATGCATTCACCTGCCAACA [TGCATGCA_site158]	9.66
TATGTTTTTCGGTATGCATGCATATGCTTAATAATA [TGCATGCA_site184]	9.55
TAGTATCAATCTTATACATGCATAAAATAATTATAA [TGCATGCA_site1052]	9.53

Sequence	gcPBM binding intensity (ln)
ATATTATACATTTATACACACATAAAAAGACAAAAA [CACACA_site3565]	9.92
ATAAAAAAGAAACAAACACACATACATACAAACAAA [CACACA_site4256]	10.3
AAAAAATTAACCGTAACACACACACCGATATATATA [CACACA_site9312]	10.5
ATAAAATGGGCAAACACACACAAAAAAAAGATATAT [CACACA_site1648]	10.3
TACAAAATGGGGAACACACACATATATATATATATA [CACACA_site3844]	9.99
ATTTCGTTCTTTTATGCACACTCAACATATAAATTA [CACACA_site8322]	9.93
AAAAAAAAAAAAAACACACACACACCCAAATACATA [CACACA_site708]	10.5
CACCCACACCAACACACACACATATATAATATATAT [CACACA_site595]	10.6
TTATAATTATATACATGTACATATAATACATATATA [XGTACX_site8904]	9.46
ATATACTATTATGTGTGTACATAATAATTTATTATA [XGTACX_site3776]	9.75
TGTATTTATTAATGTACACACATGCGTATGTTCGTT [CACACA_site5892]	9.96
GGATGTATTTATATGTGTATGTGTTTGGAAATATGT [XGTACX_negctrl_site99]	9.85
CAAAAAAATGTGAAGGCATGCAAATATGTAAAATAA [TGCATGCA_site921]	10.9
AAATGTAAATTTATCCGTACATATATATATTTATAT [XGTACX_site7024]	9.73
CATATATATAAATACACACACACACCCCTTATAATT [CACACA_site4064]	10.6
AAAAAACAAAAACACACGCACACAAAAAAAAAAAAA [CACACA_site802]	10.2
TTATACTAAATGAACACACACACATCTATATTTATA [CACACA_site6199]	10.3
TATATATATATAATATGTACATATATATATTCTTAA [XGTACX_site6154]	9.49
ATTCATATGAAACACACACACACACCCATAAAAAAA [CACACA_site3246]	10.5
TTATGGTATAAAAAAATACACACTTATATATATTCT [CACACA_site488]	9.72
AAATAAATGAAACACACACACACAAAAAAAAAAAAC [CACACA_site2625]	10.9
TACAAACACCCATATACACACAAAAAAAAAATAAAA [CACACA_site5421]	9.94

— the supplement of paper PMC11417369
